Values joined by “and” are separate entries in the source; they are usually repeats but may differ in a detail not shown here. Equal values may be shown once. About 79,000 compounds went through this panel and 15% of them were active in at least one assay; those are over-represented in the sample as a whole. A number with no mark means an inactive call. Active and inactive are the calls of the source. Cut-off read from the data, not from the text of the source: active = growth inhibition above about 70%; inactive = the rest.

The nature of experiment [1]: NCI Yeast Anticancer Drug Screen. Data for the rad50 strain (AID 155).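 Note: 0% = growth of vehicle-only cultures of the same strain.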 The conditions noted are these: S. cerevisiae rad50 strain growth inhibition, active compounds read high; at 50.0 µM unless noted. Put shortly:
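Cells are treated with compound, grown, and their growth is then scored against vehicle-only cultures of the same repair-deficient yeast strain.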

A short description of experiment [2]: NCI Yeast Anticancer Drug Screen. Data for the mec2-1 strain (AID 157). The following applies: S. cerevisiae mec2-1 strain, active compounds read high; at 50.0 µM unless noted. Put shortly:
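Mutant yeast (mec2-1) grown with compound; growth inhibition relative to vehicle control reported.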

Experiment [3] is described as follows: NCI Yeast Anticancer Drug Screen. Data for the sgs1 mgt1 strain (AID 161).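 Note: 0% = growth of cultures given vehicle only.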 The conditions noted are these: S. cerevisiae sgs1 mgt1 strain, active compounds read high; at 50.0 µM unless noted. The method in brief:
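Percent growth inhibition was derived by comparing compound-exposed mutant yeast with vehicle-exposed cultures. The strain carries alterations in DNA damage repair.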

A short description of experiment [4]: NCI Yeast Anticancer Drug Screen. Data for the cln2 rad14 strain (AID 165).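 Note: 0% = growth equal to vehicle treated cultures.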 The conditions noted are these: S. cerevisiae cln2 rad14 strain, active compounds read high; at 50.0 µM unless noted. The method in brief:
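Readout is yeast growth inhibition versus vehicle-treated controls, using a strain with cln2 and rad14 alterations exposed to compound.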

Experiment [5] in a line: NCI Yeast Anticancer Drug Screen. Data for the bub3 strain (AID 167). The conditions noted are these: S. cerevisiae bub3 mutant strain, active compounds read high; at 50.0 µM unless noted. The method in brief:
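Part of a panel of yeast mutants defective in DNA damage repair or cell cycle regulation. Each strain is grown with compound, and inhibition is calculated relative to solvent-treated cultures.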

Experiment [6] in a line: NCI Yeast Anticancer Drug Screen. Data for the mlh1 rad18 strain (AID 175). The following applies: S. cerevisiae mlh1 rad18 strain growth inhibition, active compounds read high; at 50.0 µM unless noted. Put shortly: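 Genetically defined yeast (DNA repair-deficient) exposed to compounds; growth inhibition determined relative to vehicle.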

As for `CCCCCCCCCc1cc(=O)c2c(O)cccc2o1`, the growth inhibition in experiment [1] was -25.8%; in experiment [2] it was -30.6%; in experiment [3], -11%; in experiment [4], -20.1%; in experiment [5], 18.6%; in experiment [6] it was -22.4%.
In the case of `NCCCCCCCCCCN`, the growth inhibition in experiment [1] is -22.9%; in experiment [2], -5.1%; in experiment [3], -5.9%; in experiment [4], -29.4%; in experiment [5] it was -35.7%; in experiment [6], -11.9%.
In the case of `NNc1nc(NCc2ccco2)c2[nH]cnc2n1`, the growth inhibition was -10% in experiment [1]; -7.95% in experiment [2]; 1.5% in experiment [3]; 2.45% in experiment [4]; 2.5% in experiment [5]; 12.8% in experiment [6].
As to `CCN1CCN(c2nc3ccccc3c3c2CCOc2ccccc2-3)CC1`, the growth inhibition in experiment [1] is -12.4%; in experiment [2], -16.9%; in experiment [3], -15.8%; in experiment [4] it was 19.1%; in experiment [5], 0.25%; in experiment [6], 6%.
On to `COc1cccc(C)c1C(=O)O`, for which the growth inhibition in experiment [1] is -4.05%; in experiment [2], 1.7%; in experiment [3] it was 5.7%; in experiment [4], -20.1%; in experiment [5], -32%; in experiment [6], -5.4%.
On to `COc1cccc(NC(=O)NCCCl)c1OC`, for which the growth inhibition in experiment [1] was -1.2%; in experiment [2], 11.8%; in experiment [3], 11.6%; in experiment [4], 41%; in experiment [5], -3.8%; in experiment [6], 22.4%.
On to `CC(=O)NC(CCC(C)C)C(=O)O` (stereo not given), for which the growth inhibition is -0.05% in experiment [1]; 25.2% in experiment [2]; 4.75% in experiment [3]; -13.6% in experiment [4]; 15.6% in experiment [5]; -7.35% in experiment [6].
With `Cn1c2cccc3nnc4cccc(c4c32)n1C`, the growth inhibition in experiment [1] is -37.1%; in experiment [2] it was -9.3%; in experiment [3], -4.9%; in experiment [4], 4.2%; in experiment [5] it was -6.65%; in experiment [6] it was -11.8%.
For the compound `NN=C(c1ccc([N+](=O)[O-])cc1)c1ccc([N+](=O)[O-])cc1`, the growth inhibition in experiment [1] was -3.3%; in experiment [2], 0.55%; in experiment [3], -25.6%; in experiment [4], -9.65%; in experiment [5], 27%; in experiment [6] it was -0.7%.
In the case of `CCCCN(CCCC)CCC(O)c1cc(-c2ccc(C(F)(F)F)cc2)nc(C(F)(F)F)c1` (stereo not given), the growth inhibition is 98.5% (active) in experiment [1]; 56.2% in experiment [2]; 97.6% (active) in experiment [3]; 97.8% (active) in experiment [4]; 47.1% in experiment [5]; 96.8% (active) in experiment [6].
In the case of `NCC1COC(c2ccccc2)(c2ccccc2)O1` (stereo not given), the growth inhibition in experiment [1] is -2.25%; in experiment [2], -12.4%; in experiment [3], -12.9%; in experiment [4] it was -32.5%; in experiment [5], 17.8%; in experiment [6], -7.65%.
On to `COC1CC(n2ccc(=O)[nH]c2=O)OC1CO` (stereo not given), for which the growth inhibition in experiment [1] is -8.25%; in experiment [2], -10.6%; in experiment [3] it was 2.65%; in experiment [4], 28.1%; in experiment [5] it was -25.6%; in experiment [6], 6.4%.
Regarding `C(/C=N/Nc1ccccc1)=N\Nc1ccccc1`, the growth inhibition in experiment [1] was 24.1%; in experiment [2], -8.15%; in experiment [3], -0.65%; in experiment [4], -3%; in experiment [5], -9.85%; in experiment [6] it was 8.8%.
As to `NC(=O)c1ccccc1NC(=O)C(=O)C(C(=O)c1ccc(Cl)c(Cl)c1)C1OC(=O)c2ccccc21` (stereo not given), the growth inhibition is 53.2% in experiment [1]; 46.9% in experiment [2]; 32.9% in experiment [3]; 67.5% in experiment [4]; 57.9% in experiment [5]; 44.6% in experiment [6].
Regarding `CC1(C)CC([NH-])(C(=O)O)CC(C)(C)N1O.CC1(C)CC([NH-])(C(=O)O)CC(C)(C)N1O.[Zn+2]`, the growth inhibition in experiment [1] is -1.45%; in experiment [2], -17.1%; in experiment [3], -2.25%; in experiment [4], -41.9%; in experiment [5] it was 1.5%; in experiment [6], -7.4%.
For `C[n+]1c(/C=C\C=C\c2ccccc2)sc2ccccc21`, the growth inhibition is 16.6% in experiment [1]; 2.05% in experiment [2]; 16.1% in experiment [3]; 18.1% in experiment [4]; 3% in experiment [5]; 11.2% in experiment [6].
Take `CC(=O)Nc1ccc(S(N)(=O)=O)cc1`: the growth inhibition in experiment [1] is 16.6% and -34.8%; in experiment [2], 15.6% and 8.55%; in experiment [3] it was 16.1% and 21.3%; in experiment [4] it was 12% and -4.55%; in experiment [5], 1.75% and -3.65%; in experiment [6], 13.6% and 37%.
Take `Cc1[nH]c(N)nc(=S)c1CCCNc1ccccc1`: the growth inhibition in experiment [1] is 6.45%; in experiment [2], 2.1%; in experiment [3] it was 6.8%; in experiment [4] it was -9.15%; in experiment [5] it was -32.3%; in experiment [6], 26.2%.
Take `C=C1CC(COc2ccc3c(C)c(Cl)c(=O)oc3c2)(c2ccccc2)OC1=O` (stereo not given): the growth inhibition in experiment [1] is 19%; in experiment [2], 20.4%; in experiment [3], 40%; in experiment [4], 37.5%; in experiment [5], 18.8%; in experiment [6], 37.6%.
With `Cc1nnsc1C(=O)NCc1c(F)cccc1Cl`, the growth inhibition in experiment [1] is 6.65%; in experiment [2], 15.6%; in experiment [3], 11%; in experiment [4] it was 25.4%; in experiment [5], 37.3%; in experiment [6], 28.8%.
